Assay results from PubChem BioAssay (EPA / NIEHS).
Results filed as inconclusive are left out. Calls of active or inactive are those of the source. The calls were made as follows, unless noted: active = hit-call score of the fitted dose curve at least 0.9, where 1 is the maximum; inactive = score below 0.9.

Experiments:
[1] = ATG_DR4_LXR_CIS: Attagene CIS-FACTORIAL HepG2 Assay for human Liver X Receptor (LXR), DR4 submotif (AID 2282929); conditions: HepG2 Attagene DR4 cis-reporter, mRNA transcription; actives raise or lower the signal
In short: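 Endogenous factor activity at a DR4 cis-element is read as reporter mRNA in transiently transfected HepG2 cells. Exposure lasts 24 h; transcripts are amplified, fluorescently labelled and sized by capillary electrophoresis, with DMSO as baseline.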

[2] = ATG_AP_1_CIS: Attagene CIS-FACTORIAL HepG2 Assay for human Activator Protein 1 (AP-1) (AID 2282931); conditions: HepG2 Attagene cis-factorial AP-1 reporter mRNA; actives raise or lower the signal
In short: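 Fluorescence of labelled PCR fragments separated by capillary electrophoresis gives reporter mRNA levels. HepG2 with transfected cis-regulated reporter units, 24 h exposure; DMSO serves as baseline for bidirectional curve fits.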

[3] = biological target: Hepatocyte nuclear factor 3-beta (Homo sapiens) (UniProt Q9Y261); assay: ATG_FoxA2_CIS: Attagene CIS-FACTORIAL HepG2 Assay for human Forkhead box A2 (FOXA2) (AID 2282942); conditions: HepG2 cis-reporter transcription factor activity, 24 h; actives raise or lower the signal
Chain of Hepatocyte nuclear factor 3-beta (Homo sapiens) (Q9Y261 whole entry, looked up): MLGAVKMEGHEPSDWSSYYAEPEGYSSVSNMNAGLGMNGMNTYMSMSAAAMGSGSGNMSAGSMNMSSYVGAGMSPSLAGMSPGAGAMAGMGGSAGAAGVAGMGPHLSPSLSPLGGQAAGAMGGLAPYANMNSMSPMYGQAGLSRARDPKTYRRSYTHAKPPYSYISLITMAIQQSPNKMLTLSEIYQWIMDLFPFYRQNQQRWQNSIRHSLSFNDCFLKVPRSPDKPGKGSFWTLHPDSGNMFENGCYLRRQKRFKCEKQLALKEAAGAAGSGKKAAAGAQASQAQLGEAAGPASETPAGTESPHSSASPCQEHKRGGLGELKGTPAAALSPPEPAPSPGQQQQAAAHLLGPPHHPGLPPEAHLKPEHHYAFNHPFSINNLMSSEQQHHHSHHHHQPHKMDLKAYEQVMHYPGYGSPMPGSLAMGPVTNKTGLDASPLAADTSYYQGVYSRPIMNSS
In short: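 Cells: HepG2, transient multiplex reporter transfection. Exposure 24 h. Detection: reporter-specific RT-PCR, fluorescent labelling, restriction digest, capillary electrophoresis. Analysis: bidirectional curve fit, DMSO as negative control.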

[4] = biological target: Hypoxia-inducible factor 1-alpha (Homo sapiens) (UniProt Q16665); assay: ATG_HIF1a_CIS: Attagene CIS-FACTORIAL HepG2 Assay for human Hypoxia Inducible Factor 1 (HIF1A) (AID 2282951); conditions: HepG2 Attagene cis-factorial HIF1a reporter transcription; actives raise or lower the signal
In short: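 HepG2, transient cis-reporter library, 24 h dosing. RNA → RT (oligo dT) → PCR → 6-FAM primer extension → HpaI → CE. Bidirectional curve fit vs DMSO.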

[5] = biological target: Heat shock factor protein 1 (Homo sapiens) (UniProt Q00613); assay: ATG_HSE_CIS: Attagene CIS-FACTORIAL HepG2 Assay for human Heat Shock Transcription Factor 1 (HSE) (AID 2282953); conditions: HepG2 HSE cis-reporter, Attagene RNA transcription; actives raise or lower the signal
Chain of Heat shock factor protein 1 (Homo sapiens) (Q00613 whole entry, looked up): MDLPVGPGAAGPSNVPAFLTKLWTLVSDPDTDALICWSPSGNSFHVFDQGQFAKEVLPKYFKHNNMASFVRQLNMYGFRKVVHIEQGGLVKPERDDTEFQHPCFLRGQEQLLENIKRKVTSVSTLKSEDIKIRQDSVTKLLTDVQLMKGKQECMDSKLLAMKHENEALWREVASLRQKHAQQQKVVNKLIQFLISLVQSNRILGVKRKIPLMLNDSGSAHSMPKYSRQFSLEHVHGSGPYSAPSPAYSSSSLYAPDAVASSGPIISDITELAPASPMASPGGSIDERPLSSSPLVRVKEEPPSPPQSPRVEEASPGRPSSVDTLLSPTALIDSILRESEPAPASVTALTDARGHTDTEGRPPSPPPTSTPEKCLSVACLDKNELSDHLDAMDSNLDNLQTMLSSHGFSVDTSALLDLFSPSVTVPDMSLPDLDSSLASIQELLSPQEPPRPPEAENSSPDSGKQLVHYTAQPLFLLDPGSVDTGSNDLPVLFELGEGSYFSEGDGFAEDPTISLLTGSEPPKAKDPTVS
In short: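 After a 24 h incubation with test chemical, transfected HepG2 cells were harvested for RNA; reporter transcripts were measured by RT-PCR and capillary electrophoresis. Values reflect gain or loss of signal relative to DMSO.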

[6] = ATG_RORE_CIS: Attagene CIS-FACTORIAL HepG2 Assay for human RAR-related Orphan Receptor Element (RORE) (AID 2282959); conditions: HepG2 Attagene cis-factorial RORE reporter, mRNA; actives raise or lower the signal
In short: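 Multiplexed reporter assay measuring mRNA induction from a cis promoter element in transiently transfected HepG2 cells after 24 h treatment. Detection via RT-PCR and capillary electrophoresis fluorescence; DMSO serves as baseline.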

[7] = biological target: Signal transducer and activator of transcription 3 (Homo sapiens) (UniProt P40763); assay: ATG_STAT3_CIS: Attagene CIS-FACTORIAL HepG2 Assay for human Signal Transducer and Activator of Transcription 3 (STAT3) (AID 2282963); conditions: HepG2, Attagene cis-factorial STAT3 reporter transcription; actives raise or lower the signal
Chain of Signal transducer and activator of transcription 3 (Homo sapiens) (P40763 whole entry, looked up, the tested form may be a part): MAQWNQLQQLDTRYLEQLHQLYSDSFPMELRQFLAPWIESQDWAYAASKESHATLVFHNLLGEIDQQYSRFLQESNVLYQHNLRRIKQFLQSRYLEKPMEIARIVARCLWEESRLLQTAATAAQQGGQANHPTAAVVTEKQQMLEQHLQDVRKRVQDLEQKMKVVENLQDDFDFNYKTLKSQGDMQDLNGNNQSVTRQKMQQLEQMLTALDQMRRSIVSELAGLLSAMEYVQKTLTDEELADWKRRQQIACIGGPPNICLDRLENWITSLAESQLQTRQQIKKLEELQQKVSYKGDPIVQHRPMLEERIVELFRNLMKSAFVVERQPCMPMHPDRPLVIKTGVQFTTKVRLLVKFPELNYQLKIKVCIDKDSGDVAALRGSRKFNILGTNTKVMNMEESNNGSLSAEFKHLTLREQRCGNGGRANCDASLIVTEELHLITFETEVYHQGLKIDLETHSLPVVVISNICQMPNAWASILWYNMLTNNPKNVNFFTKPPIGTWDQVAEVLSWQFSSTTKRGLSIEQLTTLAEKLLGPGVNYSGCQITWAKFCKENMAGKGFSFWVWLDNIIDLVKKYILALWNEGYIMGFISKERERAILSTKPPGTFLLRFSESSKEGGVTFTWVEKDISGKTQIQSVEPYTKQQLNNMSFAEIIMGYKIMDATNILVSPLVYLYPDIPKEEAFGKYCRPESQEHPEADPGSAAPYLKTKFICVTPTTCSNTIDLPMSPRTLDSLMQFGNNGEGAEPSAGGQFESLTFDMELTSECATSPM
In short: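 Fluorescence intensity of 6-FAM-labelled reporter fragments, separated by capillary electrophoresis after RT-PCR, gave the signal. Cells were HepG2 transfected with cis-element reporter units and treated 24 h; fitting was bidirectional relative to DMSO.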

[8] = ATG_TCF_b_cat_CIS: Attagene CIS-FACTORIAL HepG2 Assay for human T-Cell-Factor with beta-catenin (TCF/b-cat) (AID 2282965); conditions: HepG2 TCF/beta-catenin cis-reporter transcription, actives raise or lower the signal
In short: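 HepG2 cells transiently transfected with cis-promoter-driven multiplexed reporter units; reporter mRNA measured 24 h after dosing by RT-PCR, FAM labelling, HpaI digestion and capillary electrophoresis. Bidirectional fitting relative to DMSO baseline.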

[9] = ATG_TAL_CIS: Attagene CIS-FACTORIAL HepG2 Assay for human TAL Basal Promoter (AID 2282966); conditions: HepG2 Attagene cis-factorial TAL promoter reporter; actives raise or lower the signal;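 also: background control endpoint measuring basal TAL promoter reporter mRNA not a specific factor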
In short: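 Background-control endpoint: basal TAL promoter reporter transcripts in transiently transfected HepG2, measured 24 h after dosing. Read-out by RT-PCR with fluorescent primer extension and capillary electrophoresis; gain or loss of signal fitted relative to DMSO.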

[10] = ATG_TGFb_CIS: Attagene CIS-FACTORIAL HepG2 Assay for human Transforming Growth Factor (TGF) (AID 2282967); conditions: HepG2 Attagene CIS TGFb reporter, mRNA transcription; actives raise or lower the signal
In short: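 Transcript-level reporter readout: HepG2 transfectants, 24 h exposure, RNA to cDNA, reporter-specific PCR, fluorescent primer extension, capillary sizing against ROX standards. Gain- or loss-of-signal relative to DMSO.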

[11] = ATG_VDRE_CIS: Attagene CIS-FACTORIAL HepG2 Assay for human Vitamin D Receptor Element (VDRE) (AID 2282968); conditions: HepG2 VDRE cis-reporter transcription, actives raise or lower the signal
In short: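 Compounds were applied for 24 h to HepG2 cells transfected with promoter-regulated reporter units. Total RNA was reverse-transcribed, and reporter amplicons were fluorescently labelled and sized by capillary electrophoresis.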

[12] = biological target: X-box-binding protein 1 (Homo sapiens) (UniProt P17861); assay: ATG_Xbp1_CIS: Attagene CIS-FACTORIAL HepG2 Assay for human X-box Binding Protein 1 (XBP1) (AID 2282972); conditions: HepG2 XBP1 cis-element reporter, Attagene multiplex; actives raise or lower the signal
Chain of X-box-binding protein 1 (Homo sapiens) (P17861 whole entry, looked up): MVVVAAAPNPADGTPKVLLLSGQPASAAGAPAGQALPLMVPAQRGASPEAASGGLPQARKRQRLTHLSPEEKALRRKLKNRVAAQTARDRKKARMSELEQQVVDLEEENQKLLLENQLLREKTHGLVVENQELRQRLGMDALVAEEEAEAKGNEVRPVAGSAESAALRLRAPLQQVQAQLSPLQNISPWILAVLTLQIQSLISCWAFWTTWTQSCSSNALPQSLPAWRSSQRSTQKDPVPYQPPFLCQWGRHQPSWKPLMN
In short: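 Human hepatoma HepG2, cis-element reporter system, 24 h treatment; mRNA quantified by RT-PCR/CE fluorescence; fit relative to DMSO.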

[13] = biological target: Transcriptional activator Myb (Homo sapiens) (UniProt P10242); assay: ATG_Myb_CIS: Attagene CIS-FACTORIAL HepG2 Assay for human Myeloblastosis (Myb) Proto-Oncogene Transcription Factor (AID 2282986); conditions: HepG2 Attagene CIS-FACTORIAL Myb reporter transcription; actives raise or lower the signal
Chain of Transcriptional activator Myb (Homo sapiens) (P10242 whole entry, looked up): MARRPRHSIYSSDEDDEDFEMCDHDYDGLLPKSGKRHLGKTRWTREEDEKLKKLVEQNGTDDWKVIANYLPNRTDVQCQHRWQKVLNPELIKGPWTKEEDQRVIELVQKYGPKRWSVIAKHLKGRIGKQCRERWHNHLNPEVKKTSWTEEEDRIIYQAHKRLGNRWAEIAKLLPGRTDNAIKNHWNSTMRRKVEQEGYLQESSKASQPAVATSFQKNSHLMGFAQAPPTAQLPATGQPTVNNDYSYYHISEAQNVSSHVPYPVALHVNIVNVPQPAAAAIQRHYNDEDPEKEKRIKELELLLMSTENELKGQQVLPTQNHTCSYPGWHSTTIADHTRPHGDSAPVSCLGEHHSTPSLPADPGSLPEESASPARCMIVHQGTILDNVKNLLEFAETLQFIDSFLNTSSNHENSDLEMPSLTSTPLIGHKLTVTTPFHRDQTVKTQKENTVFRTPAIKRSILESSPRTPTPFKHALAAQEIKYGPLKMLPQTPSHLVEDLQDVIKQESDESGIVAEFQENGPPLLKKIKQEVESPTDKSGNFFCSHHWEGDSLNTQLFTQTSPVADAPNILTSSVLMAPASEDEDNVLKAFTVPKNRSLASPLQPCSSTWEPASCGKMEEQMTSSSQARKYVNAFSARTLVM
In short: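 Endogenous transcription factor activity at a Myb-responsive cis element is reported in human liver HepG2 cells after 24 h chemical treatment. Reporter mRNA is detected by RT-PCR and capillary electrophoresis fluorescence, with DMSO as baseline.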

[14] = biological target: Nuclear respiratory factor 1 (Homo sapiens) (UniProt Q16656); assay: ATG_NRF1_CIS: Attagene CIS-FACTORIAL HepG2 Assay for human Nuclear Respiratory Factor 1 (NRF1) Orphan Gene (AID 2282987); conditions: HepG2 NRF1 cis-element reporter, Attagene multiplex; actives raise or lower the signal
Chain of Nuclear respiratory factor 1 (Homo sapiens) (Q16656 whole entry, looked up): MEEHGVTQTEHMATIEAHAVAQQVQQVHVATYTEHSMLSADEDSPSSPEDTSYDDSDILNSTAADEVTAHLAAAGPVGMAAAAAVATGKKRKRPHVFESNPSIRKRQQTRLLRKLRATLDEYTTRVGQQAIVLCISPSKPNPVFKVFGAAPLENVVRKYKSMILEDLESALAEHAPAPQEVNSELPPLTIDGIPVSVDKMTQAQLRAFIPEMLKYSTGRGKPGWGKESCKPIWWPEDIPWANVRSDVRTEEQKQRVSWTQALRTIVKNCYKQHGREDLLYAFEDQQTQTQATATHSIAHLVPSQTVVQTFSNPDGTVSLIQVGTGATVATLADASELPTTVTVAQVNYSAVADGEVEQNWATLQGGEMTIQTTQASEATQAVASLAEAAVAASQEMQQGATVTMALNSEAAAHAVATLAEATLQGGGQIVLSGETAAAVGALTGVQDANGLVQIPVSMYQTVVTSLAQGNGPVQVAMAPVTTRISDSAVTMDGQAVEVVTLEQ
In short: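 Human hepatoma HepG2 cells carrying transfected promoter-regulated reporter units were incubated with test chemicals for 24 h. Reporter transcripts were measured by RT-PCR plus capillary electrophoresis, and endpoints derived by bidirectional fitting with DMSO as baseline.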

[15] = biological target: Myc proto-oncogene protein (Homo sapiens) (UniProt P01106); assay: ATG_Myc_CIS: Attagene CIS-FACTORIAL HepG2 Assay for human Myelocytomatosis (Myc) Proto-Oncogene Transcription Factor (AID 2282990); conditions: HepG2, Attagene cis-reporter transcription factor activity; actives raise or lower the signal
Chain of Myc proto-oncogene protein (Homo sapiens) (P01106 whole entry, looked up): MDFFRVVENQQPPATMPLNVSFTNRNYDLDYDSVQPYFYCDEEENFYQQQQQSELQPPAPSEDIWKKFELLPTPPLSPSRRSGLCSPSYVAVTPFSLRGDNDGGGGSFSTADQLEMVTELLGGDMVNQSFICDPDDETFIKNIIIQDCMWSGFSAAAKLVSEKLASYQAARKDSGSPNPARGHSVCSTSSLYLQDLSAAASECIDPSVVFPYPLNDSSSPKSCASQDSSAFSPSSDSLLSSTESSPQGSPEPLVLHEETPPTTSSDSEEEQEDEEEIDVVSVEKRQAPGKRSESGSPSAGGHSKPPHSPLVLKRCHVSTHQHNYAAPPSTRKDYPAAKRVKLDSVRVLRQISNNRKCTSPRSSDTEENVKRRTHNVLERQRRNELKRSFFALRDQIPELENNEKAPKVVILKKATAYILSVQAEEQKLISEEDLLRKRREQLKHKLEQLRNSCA
In short: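 Transiently transfected HepG2 cells bearing cis-promoter reporter units for endogenous transcription factors; 24 h exposure. Reporter mRNA measured by RT-PCR, 6-FAM primer extension, HpaI cut and capillary electrophoresis; bidirectional fit relative to DMSO.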

[16] = ATG_NRF2_ARE_CIS: Attagene CIS-FACTORIAL HepG2 Assay for human Nuclear Factor Erythroid 2 Related Factor 2 (NFR2) response to Antioxidant Response Elements (ARE) (AID 2282992); conditions: HepG2 Attagene ARE/NRF2 reporter, transcription factor activity; actives raise or lower the signal
In short: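 Fluorescence intensity of reporter-specific cDNA fragments, separated by capillary electrophoresis, reflects mRNA induction in transfected HepG2 cells at 24 h. Activity is fitted bidirectionally, DMSO serving as baseline.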

[17] = ATG_Oct_MLP_CIS: Attagene CIS-FACTORIAL HepG2 Assay for human Octamer-Binding Transcription Factor (Oct) (AID 2282993); conditions: HepG2 Attagene cis-factorial Oct reporter, mRNA; actives raise or lower the signal
In short: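 Cells of the HepG2 line express promoter-controlled reporter sequences whose mRNA levels, after 24 h treatment, are measured by RT-PCR and capillary electrophoresis. Increases and decreases are scored relative to DMSO.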

[18] = ATG_XTT_Cytotoxicity: Cytotoxicity Assessment in the Attagene TRANS-FACTORIAL HepG2 Assay (AID 2283584; active = hit-call score of the fitted dose curve at least 0.9, where 1 is the maximum)
In short: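 Viability endpoint from XTT after 24 h chemical exposure of reporter-transfected human HepG2 liver cells; signal loss fitted relative to DMSO negative control.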

[19] = biological target: Cellular tumor antigen p53 (Homo sapiens) (UniProt P04637); assay: ATG_p53_CIS: Attagene CIS-FACTORIAL HepG2 Assay for human p53 Transcription Factor (AID 2282994); conditions: HepG2 p53 cis-element reporter, Attagene mRNA; actives raise or lower the signal
Chain of Cellular tumor antigen p53 (Homo sapiens) (P04637 whole entry, looked up): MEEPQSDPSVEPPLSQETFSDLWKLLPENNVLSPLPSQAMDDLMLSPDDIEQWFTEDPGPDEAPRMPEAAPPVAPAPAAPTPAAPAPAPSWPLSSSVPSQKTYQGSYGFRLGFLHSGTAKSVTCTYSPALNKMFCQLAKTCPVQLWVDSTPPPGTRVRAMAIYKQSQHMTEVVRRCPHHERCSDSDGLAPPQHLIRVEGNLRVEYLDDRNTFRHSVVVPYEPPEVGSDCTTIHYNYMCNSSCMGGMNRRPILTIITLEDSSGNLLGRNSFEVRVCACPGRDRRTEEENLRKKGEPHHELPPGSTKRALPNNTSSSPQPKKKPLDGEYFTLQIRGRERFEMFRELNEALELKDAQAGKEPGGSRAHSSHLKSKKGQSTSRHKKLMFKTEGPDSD
In short: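 Transiently transfected HepG2 (multiple cis reporter transcription units); exposure 24 h; reporter RNA via RT-PCR, 6-FAM extension, 2 h HpaI digest at 37 C, CE detection; DMSO baseline.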

[20] = biological target: Nuclear receptor subfamily 1 group I member 2 (Homo sapiens) (UniProt O75469); assay: ATG_PXR_TRANS: Attagene TRANS-FACTORIAL HepG2 Assay for human Pregnane X Receptor (PXR) (AID 2283008; active = hit-call score of the fitted dose curve at least 0.9, where 1 is the maximum)
Chain of Nuclear receptor subfamily 1 group I member 2 (Homo sapiens) (O75469 whole entry, looked up, the tested form may be a part): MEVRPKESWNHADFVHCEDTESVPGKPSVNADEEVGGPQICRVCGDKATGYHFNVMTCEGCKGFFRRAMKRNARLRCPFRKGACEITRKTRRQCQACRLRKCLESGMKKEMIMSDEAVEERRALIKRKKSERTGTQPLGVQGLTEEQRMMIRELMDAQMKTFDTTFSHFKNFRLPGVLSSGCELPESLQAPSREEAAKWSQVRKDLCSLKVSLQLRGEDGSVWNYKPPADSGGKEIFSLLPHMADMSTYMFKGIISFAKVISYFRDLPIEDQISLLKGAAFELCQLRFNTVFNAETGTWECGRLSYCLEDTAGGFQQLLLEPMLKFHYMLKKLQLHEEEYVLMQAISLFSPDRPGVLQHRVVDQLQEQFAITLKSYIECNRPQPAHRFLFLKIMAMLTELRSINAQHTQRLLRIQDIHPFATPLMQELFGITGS
In short: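 Transient HepG2 transfectants carrying multiplexed reporter transcription units; PXR activity read through a Gal4 chimera. 24 h exposure. RT-PCR/CE fluorescence; upward curve fit referenced to DMSO.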

Measured: AC50

CO[Si](CCCNCCN)(OC)OC
not listed: [19] | [20]
inactive: all other assays above

COC(=O)[C@]1(C)CCC[C@@]2(C)[C@H]1CC=C1C=C(C(C)C)CC[C@@H]12
active: [2] 62.4 µM | [5] 26.4 µM | [9] 52.4 µM | [11] 26.4 µM | [16] 32.2 µM | [20] 25.1 µM
inactive: all other assays above

C1=CCC=C1
not listed: [5] | [19] | [20]
inactive: all other assays above

Clc1ccccn1
not listed: [18] | [20]
inactive: all other assays above

CCCCCCC1CCC(=O)O1 (configuration not stated)
not listed: [17]
inactive: all other assays above

CN(C)c1ccc(C(c2ccccc2)c2ccc(N(C)C)cc2)cc1
active: [2] 100 µM | [11] 7.62 µM | [16] 68.1 µM | [20] 2.06 µM
inactive: all other assays above

CC/C=C\CC1=C(C)CCC1=O
active: [16] 35.9 µM
inactive: all other assays above
